From PubChem BioAssay
TDP1 cell CPT – qHTS for Inhibitors of human tyrosyl-DNA phosphodiesterase 1 (TDP1): qHTS in cells in presence of CPT. chicken DT40 Tdp1-/-;hTDP1 cells + 20 nM CPT, ATP luminescence, 48 h. Potency, µM (top dose mostly 46.2 µM), for inactives: top-dose activity change, negative = growth inhibition, most hits filed as inhibitors. 420,000 compounds, 12% hits; note: potency is the fitted concentration of half-maximal effect; nearly all actives have a fitted effect of over 55% in size
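Chicken DT40 Tdp1-/- cells complemented with human TDP1, 400 cells/well, exposed to compounds plus 20 nM camptothecin for at least 48 h at 37 C; viability read as ATP content by CellTiter-Glo luminescence.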
HT1080 IDH1KD tx – qHTS for induction of synthetic lethality in tumor cells producing 2HG: qHTS for the HT-1080-IDH1KD cell line | HT-1080 IDH1 knockdown viability, ATP luminescence, 48 h | Potency, µM (highest dose often 46.1 µM), for inactives: top-dose activity, negative = toxicity, actives largely listed as cytotoxic | 360,000 compounds, 2% hits;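 note: potency is the fitted concentration of half-maximal effect; 0% = DMSO wells and -100% = cell-free medium wells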
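% activity derives from luminescence (CellTiter-Glo), normalised to DMSO and no-cell wells. HT-1080-IDH1KD cells, 750/well, had 48 h compound exposure at 37 °C.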
HT1080NT lethal – qHTS for induction of synthetic lethality in tumor cells producing 2HG: qHTS for the HT-1080-NT fibrosarcoma cell line; HT-1080-NT fibrosarcoma viability, CellTiter-Glo ATP luminescence, 48 h; Potency, µM (highest dose often 46.1 µM), for inactives: at the highest dose activity, negative = less viability, usual class: cytotoxic; 360,000 compounds, 1.6% hits; AID 686970, 2013;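 note: NT is the 2HG producing partner of a matched IDH1 knockdown line; potency is the fitted concentration of half-maximal effect; 0% = DMSO-treated cells and -100% = media-only wells without cells; nearly all actives have a fitted effect of over 55% in size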
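Compounds were tested in concentration-response format on HT-1080-NT cells for 48 hours at 37 degrees C. Cell viability came from CellTiter-Glo luminescence; curves were classified by r2, response magnitude and activity.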
IL-1B inflam inh – qHTS for Inhibitors of Inflammasome Signaling: IL-1-beta AlphaLISA Primary Screen; THP-1 LPS/ATP IL-1B secretion, AlphaLISA, 16 h; stronger effect = lower value; activity change, % at 57.5 µM; 360,000 compounds, 4.7% hits; AID 743279, 2014; in the data active = activity change below about -50%; inconclusive = mostly about -30% to -49%
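THP-1 cells pretreated 1 hr with compounds (up to 57.5 uM final), then stimulated with LPS (250 ng/mL final) plus ATP (1.25 mM final); secreted IL-1B measured by AlphaLISA after 16 hr, decreased signal indicating inhibition.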
TDP1 cell noCPT – qHTS for Inhibitors of human tyrosyl-DNA phosphodiesterase 1 (TDP1): qHTS in cells in absence of CPT; Potency, µM (titrated, usually from 46.2 µM), without a hit: at the highest dose activity change, negative = growth inhibition, hits mostly inhibitors; DT40 Tdp1-/- hTDP1 cells, no CPT, ATP luminescence, 48 h; 420,000 compounds, 15% hits; note: potency is the fitted concentration of half-maximal effect; nearly all actives have a fitted effect of over 55% in size
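Chicken DT40 Tdp1-/- cells complemented with human TDP1, screened without camptothecin (DMSO vehicle only), 400 cells/well. Compounds pin-transferred, cells incubated at 37 °C for at least 48 hr. Growth read as ATP-dependent luminescence (CellTiter-Glo, 30 min at RT).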
Numbers without * were called inactive; ? = inconclusive; / = not tested or not shown. The list is not random: actives were taken first. Their share in the collection is about 19%. Unless noted, calls come from the whole dose curve; as a rule, active = well fitted curve in the direction sought with a large enough effect; inconclusive = small, poorly fitted or top-dose-only effect, or another doubt; inactive = no such curve, though single readings can be large; an effect the other way counts as inactive or inconclusive. Unless noted, % is set by controls: 0 for no effect and ±100 for the full control effect.

SMILES	TDP1 cell CPT	HT1080 IDH1KD tx	HT1080NT lethal	IL-1B inflam inh	TDP1 cell noCPT
CN(c1ccc(Cl)cc1)c1cc2c(c3c1ccn3C)C1CCC2O1 (centres undefined)	?	-22%	-16%	8	23µM*
COc1ccc(-c2cc3c(c4c2ccn4C)C2CCC3O2)cn1 (centres undefined)	18µM*	0%	13%	8	16µM*
Cn1ccc2c(N3CCCCCCC3)cc3c(c21)C1CCC3O1 (centres undefined)	?	?	?	-8	21µM*
COc1ccccc1CN1CCC2(CC1)CCN(C(=O)c1csnn1)CC2	-2%	/	/	/	-6%
Cn1ccc2c(/C=C/c3ccc(F)cc3)cc3c(c21)C1CCC3O1 (centres undefined)	26µM*	?	?	14	12µM*
